Among all 310,000 compounds or so, about 14,000 (4.5%) showed an effect of 50% or more. The effect is printed as a negative number. Shown is part of a subset that was picked to be rich in strong results.
What follows are molecules tested against human ether-à-go-go-related gene (hERG) potassium channel (human, UniProt Q12809) (assay: primary screen, population patch clamp on CHO cells stably expressing hERG; higher = less effect of the substance).
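Further: peak tail current of the secondary pulse compared with the same well before compound.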

Chain of human ether-à-go-go-related gene (hERG) potassium channel (Q12809 whole entry, looked up): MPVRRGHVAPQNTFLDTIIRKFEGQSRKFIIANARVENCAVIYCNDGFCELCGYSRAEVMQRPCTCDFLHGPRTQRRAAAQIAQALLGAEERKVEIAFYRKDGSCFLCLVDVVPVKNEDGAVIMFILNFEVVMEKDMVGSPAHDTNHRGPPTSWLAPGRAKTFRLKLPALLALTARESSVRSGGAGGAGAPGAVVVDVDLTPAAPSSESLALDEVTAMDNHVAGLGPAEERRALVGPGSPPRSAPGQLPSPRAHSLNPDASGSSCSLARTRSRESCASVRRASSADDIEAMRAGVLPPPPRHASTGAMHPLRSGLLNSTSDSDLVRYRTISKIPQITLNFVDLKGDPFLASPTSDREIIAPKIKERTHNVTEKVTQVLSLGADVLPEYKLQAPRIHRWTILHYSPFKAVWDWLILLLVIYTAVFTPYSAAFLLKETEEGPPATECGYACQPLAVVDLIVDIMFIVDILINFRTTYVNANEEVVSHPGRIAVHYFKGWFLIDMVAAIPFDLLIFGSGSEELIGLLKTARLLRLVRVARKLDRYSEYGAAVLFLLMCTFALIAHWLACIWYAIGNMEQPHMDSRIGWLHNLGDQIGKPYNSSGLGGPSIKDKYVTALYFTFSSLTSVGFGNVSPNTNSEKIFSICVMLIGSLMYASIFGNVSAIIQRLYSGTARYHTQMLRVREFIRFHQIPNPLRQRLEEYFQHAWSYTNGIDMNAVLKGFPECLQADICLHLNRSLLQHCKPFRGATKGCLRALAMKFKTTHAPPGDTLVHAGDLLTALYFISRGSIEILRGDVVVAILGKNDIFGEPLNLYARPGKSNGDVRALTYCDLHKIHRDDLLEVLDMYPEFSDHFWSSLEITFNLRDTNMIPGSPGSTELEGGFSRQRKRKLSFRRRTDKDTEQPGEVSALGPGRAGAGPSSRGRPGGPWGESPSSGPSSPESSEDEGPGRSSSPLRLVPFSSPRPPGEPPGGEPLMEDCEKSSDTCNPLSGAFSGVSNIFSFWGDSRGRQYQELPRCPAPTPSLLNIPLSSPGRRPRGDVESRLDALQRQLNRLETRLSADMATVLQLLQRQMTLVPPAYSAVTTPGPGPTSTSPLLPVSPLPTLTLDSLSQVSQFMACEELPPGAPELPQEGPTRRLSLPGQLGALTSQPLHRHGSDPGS

| Structure (SMILES) | hERG current change (%, negative = inhibition) at 10uM |
| --- | --- |
| CN1C(C(=O)NCc2cccc(C(F)(F)F)c2)CC2Cn3c(nc4cc5ccccc5cc43)C21 (centres unmarked) | -63.1% |
| CC(C)COc1ccc(C/C(N)=N/n2cnnc2)cc1 | 30.4% |
| COc1ccc(NC(=O)CN2CCC(n3c(C)nc4cc(F)ccc43)CC2)c(OC)c1 | -4.64% |
| CN(C)S(=O)(=O)N1CCN(c2ccnc3cc(Cl)ccc23)CC1 | -76.2% |
| COc1ccc(-c2c(C(F)(F)F)oc3cc(OCC(=O)Nc4ccccc4C(F)(F)F)ccc3c2=O)cc1OC | 4.91% |
| CCOC(=O)N1CCC(NC(=O)C2CCCN(C(=O)N3CCOc4ccccc43)C2)CC1 (centres unmarked) | 3.21% |
| Cc1ccc2nsnc2c1S(=O)(=O)Nc1cccc2nsnc12 | -0.692% |
| CC1CCN(C(=O)C2CCCCN2S(=O)(=O)c2cccc([N+](=O)[O-])c2)CC1 (centres unmarked) | 1.35% |
| Cc1ccc(/C=N/c2sc3c(c2C(N)=O)CCCC3)o1 | 23.3% |
| Cc1ccc(N2C(=O)CC(Sc3nc(-c4ccccc4)c4cc(Cl)ccc4n3)C2=O)c(C)c1 (centres unmarked) | 3.36% |
| Cc1ccccc1C(=O)Oc1cccc(Nc2ncnc3ccccc23)c1 | -3.38% |
| CN1CCC(N(C)CC(O)c2ccccc2)CC1.O=C(O)C(=O)O (centres unmarked) | -6.05% |
| CN(CC(=O)N1CCc2[nH]c3ccc(F)cc3c2C1)CC1OCCO1 | 5.81% |
| COc1ccc(/C=C/C(=O)c2ccccc2O)cc1CN1CCOCC1 | -17.7% |
| Cl.OCCNCc1cc(Br)ccc1OCc1ccccc1Cl | -74.9% |
| CC(Sc1ncnc2ccccc12)C(=O)Nc1ccc2c(c1)OCCO2 (centres unmarked) | 5.25% |
| CCN1CCc2c(sc(NC(=O)Cc3ccccc3)c2C(=O)OC)C1.Cl | -51.5% |
| O=C(CCC1CCCCC1)NCCN1C2=NC[C@H](Cc3ccc(O)cc3)N2C[C@H]1Cc1ccc(O)cc1 | -4.37% |
| COc1ccc(NC(=O)Cn2c(C)cc(=O)c3ccccc32)cc1 | -7.76% |
| O=C(NCCCn1ccnc1)/C(=C/c1ccco1)NC(=O)c1cccs1 | -53.2% |
| CCOP(=O)(OCC)c1cc(C)c(O)c(C(C)(C)C)c1 | -3.41% |

| Structure (SMILES) | hERG current change (%, negative = inhibition) at 10uM |
| --- | --- |
| O=C(CSc1cccc[n+]1[O-])c1cc2ccccc2o1 | -4.46% |
| CC1CN(c2nnnn2-c2ccccc2)CC(C)O1 (centres unmarked) | -23.1% |
| CCn1c(=O)c(C(=O)NCCc2ccccc2)c(O)c2ccccc21 | 19.7% |
| Cc1ccc(-c2nc3c(c(SCC(=O)N4CCOCC4)n2)COC(C)(C)C3)cc1 | 3.09% |
| CCN(CC)CCn1c(SCC(=O)Nc2cccc(OC)c2)nc2c(sc3ccccc32)c1=O | -69.2% |
| COc1ccccc1N(Cc1ccccc1)S(=O)(=O)c1cccc(C(=O)O)c1 | 10.9% |
| CC(=O)N(CCCCN1C(=O)c2ccccc2C1=O)c1ccc(C)cc1 | -34.5% |
| COc1cc(OC)c(OC)cc1CNC(=O)c1ccc(S(=O)(=O)N2CC(C)OC(C)C2)cc1 (centres unmarked) | -11% |
| O=C(O)C(=O)O.O=C(c1ccccc1)c1ccc(OCCCCN2CCCCC2)cc1 | -52.6% |
| COCc1[nH]nc2c1C(c1cccc(OC)c1)C(C#N)=C(N)O2 (centres unmarked) | -7.26% |
| Cc1cccn2c(CN3CCCN(C=O)CC3)c(C(=O)N(C)CCc3ccccc3)nc12 | 26.6% |
| CCCCN(CCCC)Cc1cc2ccccc2c2c1COC2 | -54.6% |
| COc1cccc(NS(=O)(=O)c2ccc3[nH]cc(C(=O)NCCC(C)C)c(=O)c3c2)c1 | 13.9% |
| C/C=C(\C)C(=O)NCCN1C2=NC[C@@H](C)N2C[C@H]1Cc1ccc(O)cc1 | 12.9% |
| CCOC(=O)c1c(C)nc(C)c(C(=O)OCC)c1-c1ccc(Br)cc1 | -29.7% |
| Nc1c(NCc2ccccc2)c(=O)c1=O | -6.37% |
| O=C(NCc1nc2ccccc2[nH]1)c1cccc(S(=O)(=O)N2CCCCC2)c1 | 13.9% |
| COc1ccc(CCNC(=O)C2CC3Cn4c(nc5ccccc54)C3N2c2ccccc2)cc1 (centres unmarked) | -7.57% |
| COc1ccccc1NC(=O)CSc1nc2ccccc2c(=O)n1CCNC(C)=O | -62.2% |
| Cc1nonc1OCCN1CCN(c2ccccc2[N+](=O)[O-])CC1.Cl | -37.2% |
